Experimental data: PubChem BioAssay (Tox21)
Inconclusive results are not listed. Calls of active or inactive are those of the source. Unless noted, the call rests on the fitted dose curve.

Columns and labels:
[1] = Nuclear factor erythroid 2-related factor 2/antioxidant responsive element (Nrf2/ARE) small molecule agonists: qHTS cell viability counter screen in human keratinocytes (AID 1919968; active means well fitted curve in the direction sought with a large enough effect in the repeat runs; an effect the other way counts as inactive or inconclusive; further: nearly all actives have a fitted effect of over 55% in size)
Procedure, shortened: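 In human HaCaT keratinocytes stably expressing an ARE-driven luciferase, compound exposure lasted 23 h at 37 C under 5% CO2. Viable cells are quantified with a protease-based fluorogenic reagent (CellTiter-Fluor) read 1 h after addition.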

[2] = Nuclear factor erythroid 2-related factor 2/antioxidant responsive element (Nrf2/ARE) small molecule agonists: luciferase reporter gene qHTS assay in human keratinocytes (AID 1919969); further: nearly all actives have a fitted effect of over 35% in size
[3] = biological target: Gonadotropin-releasing hormone receptor (Homo sapiens) (UniProt P30968); experiment: Human gonadotropin-releasing hormone receptor (GnRHR) small molecule agonists, calcium flux assay in GnRHR-HEK293 cells (AID 1920063); further: nearly all actives have a fitted effect of over 35% in size
Procedure, shortened: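 Intracellular calcium rise is the read-out: engineered human GnRHR HEK293 cells, dye-loaded, are exposed to DMSO-dissolved compounds and fluorescence at Ex/Em 480/540 is tracked for 3 min.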

[4] = biological target: KiSS-1 receptor (Homo sapiens) (UniProt Q969F8); experiment: Human kisspeptin (KISS1R) small molecule agonists, calcium flux assay in KISS1R-HEK293 cells (AID 1920064; active means well fitted curve in the direction sought with a large enough effect in the repeat runs; an effect the other way counts as inactive or inconclusive)
Procedure, shortened: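 Concentration-response testing used 15 concentrations in triplicate on human KISS1R-expressing HEK293 cells. Calcium-dependent fluorescence (Ex/Em 480/540) was followed kinetically for 3 min after compound transfer.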

[5] = G protein-coupled receptor (GPCR) small molecule agonists, calcium flux assay: HEK293 wild type cell line counter screen (AID 1920065)
Procedure, shortened: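 Fluorescence intensity signals activation. After overnight (18 h) culture and a 1 h calcium dye load at 37 C, compounds are added by pin tool and the plate read at 480/540 nm for 3 min in 1 s steps.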

[6] = p53 small molecule agonists, cell-based qHTS assay with human liver microsomes (AID 1963577);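 further: p53 response element beta-lactamase reporter cells with liver microsomes plus NADPH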
Procedure, shortened: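 Steps: plate p53RE-bla cells, incubate 5 h at 37 C; add compound in DMSO; add microsomes (0.5 mg/mL final) and NADPH (0.5 mg/mL final); incubate 16 h at 37 C; add LiveBLAzer, 2 h RT; read fluorescence.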

[7] = p53 small molecule agonists, cell-based qHTS assay with rat liver microsomes (AID 1963578)
Procedure, shortened: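 Metabolic activation is supplied by rat liver microsomes with NADPH (each 0.5 mg/mL final). p53RE-bla cells incubate with compound 16 h at 37 C; reporter activity is measured by LiveBLAzer fluorescence.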

[8] = p53 small molecule agonists, cell-based qHTS assay with human liver microsomes: qHTS cell viability counter screen (AID 1963579); further: nearly all actives have a fitted effect of over 45% in size
Procedure, shortened: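 After the 460/530 nm beta-lactamase read, CellTiter-Glo was added to the same wells and luminescence measured after 30 min at room temperature, giving viability of p53RE-bla cells treated 16 h with compounds plus microsomes and NADPH.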

[9] = p53 small molecule agonists, cell-based qHTS assay with rat liver microsomes: qHTS cell viability counter screen (AID 1963580); further: nearly all actives have a fitted effect of over 45% in size
Procedure, shortened: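 After the beta-lactamase ratio was read, CellTiter-Glo was added to the same wells and luminescence measured at 30 min; cells had been treated 16 h at 37 C with compounds, rat liver microsomes and NADPH (0.5 mg/mL final each).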

[10] = p53 small molecule agonists, cell-based qHTS assay: qHTS cell viability counter screen (AID 1963581); further: nearly all actives have a fitted effect of over 45% in size
Procedure, shortened: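 Luminescence from CellTiter-Glo, reflecting ATP content, serves as the cytotoxicity measure; it is taken after the 2 h reporter substrate step in HCT-116 p53RE-bla cells dosed for 16 h at 37 C.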

[11] = p53 small molecule agonists, cell-based qHTS assay (AID 1963582; active means well fitted activation curve with a large enough effect in the signal ratio in the repeat runs, not every such curve was filed as active; the % refers to the signal ratio)
Procedure, shortened: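 After plating, p53RE-bla cells sat 5 h in the incubator; compounds or DMSO vehicle were pinned in; a 16 h incubation at 37 C followed; FRET substrate was added and, 2 h later at RT, fluorescence was measured.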

[12] = biological target: 5-hydroxytryptamine receptor 2A (Homo sapiens) (UniProt P28223); experiment: 5-hydroxytryptamine receptor 2A (HTR2A) small molecule antagonists, cell-based qHTS assay (AID 1963586); further: nearly all actives have a fitted effect of over 45% in size
Procedure, shortened: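 CHO cells stably expressing human HTR2A were plated for 18 h at 37 C, then loaded with calcium dye for 1 h. Compounds were preincubated 5 min at room temperature before DOI (4 nM solution) was added. Kinetic fluorescence was read for 3 min.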

[13] = biological target: 5-hydroxytryptamine receptor 2A (Homo sapiens) (UniProt P28223); experiment: 5-hydroxytryptamine receptor 2A (HTR2A) small molecule agonists, cell-based qHTS assay (AID 1963587); further: nearly all actives have a fitted effect of over 30% in size
Procedure, shortened: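 CHO cells stably expressing human HTR2A, plated 18 h, loaded with calcium dye 1 h at 37 C. Agonist mode: compounds added and intracellular calcium fluorescence recorded kinetically for 2 min at 1 sec intervals.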

[14] = biological target: Muscarinic acetylcholine receptor M1 (Homo sapiens) (UniProt P11229); experiment: Cholinergic receptor muscarinic 1 (CHRM1) small molecule antagonists, cell-based qHTS assay (AID 1963588); further: nearly all actives have a fitted effect of over 40% in size; further: potency means the concentration at half of the fitted maximal effect
Procedure, shortened: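 Compounds were tested at 15 concentrations in three independent runs. Dye-loaded CHRM1-CHO cells were exposed 5 min at room temperature before stimulation by acetylcholine added at 50nM. Intracellular calcium was read kinetically on FDSS for 3 min.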

[15] = biological target: Muscarinic acetylcholine receptor M1 (Homo sapiens) (UniProt P11229); experiment: Cholinergic receptor muscarinic 1 (CHRM1) small molecule agonists, cell-based qHTS assay (AID 1963589); further: nearly all actives have a fitted effect of over 35% in size
Procedure, shortened: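 Fluorescent calcium dye reports M1 activation in stably transfected CHO cells. Compounds, 15 concentrations, added after 1 h dye loading at 37 C; kinetic reading at 1 sec intervals.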

[16] = cAMP Responsive Elements (CRE) small molecule agonists, cell-based qHTS assay (AID 1963590)
Procedure, shortened: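 Compound exposure lasted 3 h at 37 C/5% CO2 in CRE-bla HEK 293T cells grown in assay medium with 10% dialyzed FBS and 25 mM HEPES. Reporter signal came from LiveBLAzer B/G FRET substrate, 2 h, room temperature.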

[17] = cAMP Responsive Elements (CRE) small molecule antagonists, cell-based qHTS assay (AID 1963591; active means well fitted inhibition curve with a large enough effect in the signal ratio in the repeat runs, not every such curve was filed as active; the % refers to the signal ratio)
Procedure, shortened: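 Stimulation used NKH477 at a final 0.25 uM for 3 h in compound-treated CRE-bla HEK293T cells, seeded 18 h beforehand. Reporter activity was measured with LiveBLAzer B/G FRET substrate after 2 h at room temperature.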

[18] = biological target: Beta-2 adrenergic receptor (Homo sapiens) (UniProt P07550); experiment: Adrenergic beta2 receptor (ADRB2) small molecule antagonists, cell-based qHTS assay (AID 1963592); further: series mostly up to about 92 µM; nearly all actives have a fitted effect of over 50% in size
Procedure, shortened: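 Assay format: CHO-ADRB2 cells, 18-20hr seeding at 37C/5% CO2, then compound plus 1nM isoproterenol agonist mix for 0.5hr RT. Homogeneous time-resolved fluorescence cAMP detection after 1hr, expressed as 665/615 nm ratio.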

[19] = biological target: D(2) dopamine receptor (Homo sapiens) (UniProt P14416); experiment: Dopamine D2 receptor (DRD2) small molecule agonists, cell-based qHTS assay (AID 1963594); further: nearly all actives have a fitted effect of over 35% in size
Procedure, shortened: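 HEK293 cells stably expressing human DRD2, pre-treated with PDE inhibitor Ro20-1724 (0.1 mM final) and compound 10 min at room temperature, then stimulated with NKH477 (200nM […]) for 30 min. cAMP read by HTRF (665/620 nm).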

[20] = biological target: D(2) dopamine receptor (Homo sapiens) (UniProt P14416); experiment: Dopamine D2 receptor (DRD2) small molecule antagonists, cell-based qHTS assay (AID 1963595; active means well fitted inhibition curve with a large enough effect in the signal ratio in the repeat runs, with a control signal flat; the % refers to the signal ratio)
Procedure, shortened: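 Antagonism was scored as restored cAMP in HEK293-DRD2 cells. These cells were stimulated with 200 nM NKH477 and 12 nM quinpirole for 30 min at room temperature, in the presence of 0.1 mM Ro20-1724.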
On the % scale 0 is the no-effect control and ±100 the full control effect.

KiSS-1 receptor (Homo sapiens), sequence (Q969F8 whole entry, looked up): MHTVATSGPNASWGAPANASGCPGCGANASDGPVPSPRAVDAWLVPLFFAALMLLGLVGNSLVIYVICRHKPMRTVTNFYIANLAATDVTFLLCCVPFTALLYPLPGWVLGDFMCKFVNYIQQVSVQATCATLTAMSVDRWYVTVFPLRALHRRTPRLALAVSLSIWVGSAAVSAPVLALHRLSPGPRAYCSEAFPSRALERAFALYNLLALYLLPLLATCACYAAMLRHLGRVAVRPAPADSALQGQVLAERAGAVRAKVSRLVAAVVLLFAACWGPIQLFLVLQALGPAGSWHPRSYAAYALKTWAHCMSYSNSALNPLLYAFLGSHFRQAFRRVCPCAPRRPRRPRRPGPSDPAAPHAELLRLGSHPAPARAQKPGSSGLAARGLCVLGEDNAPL
Muscarinic acetylcholine receptor M1 (Homo sapiens), sequence (P11229 whole entry, looked up): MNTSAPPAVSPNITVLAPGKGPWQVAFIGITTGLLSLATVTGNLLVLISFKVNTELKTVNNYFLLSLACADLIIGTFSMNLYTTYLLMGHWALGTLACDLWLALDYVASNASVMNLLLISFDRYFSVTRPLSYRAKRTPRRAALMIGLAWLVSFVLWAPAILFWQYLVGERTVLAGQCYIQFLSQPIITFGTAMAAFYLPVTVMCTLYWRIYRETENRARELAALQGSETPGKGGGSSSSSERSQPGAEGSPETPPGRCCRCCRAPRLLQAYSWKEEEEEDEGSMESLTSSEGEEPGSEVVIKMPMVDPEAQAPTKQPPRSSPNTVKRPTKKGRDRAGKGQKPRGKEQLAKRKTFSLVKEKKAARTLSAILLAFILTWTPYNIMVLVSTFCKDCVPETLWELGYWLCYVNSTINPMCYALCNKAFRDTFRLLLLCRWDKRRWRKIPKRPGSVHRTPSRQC
Beta-2 adrenergic receptor (Homo sapiens), sequence (P07550 whole entry, looked up): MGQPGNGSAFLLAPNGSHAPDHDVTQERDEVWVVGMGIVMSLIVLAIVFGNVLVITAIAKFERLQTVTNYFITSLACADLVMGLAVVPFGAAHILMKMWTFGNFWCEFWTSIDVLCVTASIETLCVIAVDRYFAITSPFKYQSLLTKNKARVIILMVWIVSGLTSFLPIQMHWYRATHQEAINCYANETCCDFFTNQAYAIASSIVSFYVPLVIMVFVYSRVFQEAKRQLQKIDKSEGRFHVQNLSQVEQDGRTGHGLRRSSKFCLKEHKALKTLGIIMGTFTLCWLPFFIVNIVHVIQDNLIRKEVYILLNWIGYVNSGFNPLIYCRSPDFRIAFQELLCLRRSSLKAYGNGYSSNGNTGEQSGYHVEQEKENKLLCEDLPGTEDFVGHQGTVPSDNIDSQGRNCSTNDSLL
5-hydroxytryptamine receptor 2A (Homo sapiens), sequence (P28223 whole entry, looked up): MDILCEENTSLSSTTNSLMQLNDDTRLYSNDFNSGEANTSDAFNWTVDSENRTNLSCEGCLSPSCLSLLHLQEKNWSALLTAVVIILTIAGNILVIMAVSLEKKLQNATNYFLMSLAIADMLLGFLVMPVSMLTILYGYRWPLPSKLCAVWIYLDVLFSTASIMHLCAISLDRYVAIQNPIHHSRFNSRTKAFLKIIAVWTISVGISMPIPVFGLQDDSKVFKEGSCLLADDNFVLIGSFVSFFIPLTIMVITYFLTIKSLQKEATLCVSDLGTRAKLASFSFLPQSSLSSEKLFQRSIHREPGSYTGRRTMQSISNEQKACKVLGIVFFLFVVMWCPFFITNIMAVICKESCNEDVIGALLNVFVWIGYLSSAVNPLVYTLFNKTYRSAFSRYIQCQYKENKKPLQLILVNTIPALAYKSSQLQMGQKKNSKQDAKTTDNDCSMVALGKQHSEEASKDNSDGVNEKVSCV
D(2) dopamine receptor (Homo sapiens), sequence (P14416 whole entry, looked up): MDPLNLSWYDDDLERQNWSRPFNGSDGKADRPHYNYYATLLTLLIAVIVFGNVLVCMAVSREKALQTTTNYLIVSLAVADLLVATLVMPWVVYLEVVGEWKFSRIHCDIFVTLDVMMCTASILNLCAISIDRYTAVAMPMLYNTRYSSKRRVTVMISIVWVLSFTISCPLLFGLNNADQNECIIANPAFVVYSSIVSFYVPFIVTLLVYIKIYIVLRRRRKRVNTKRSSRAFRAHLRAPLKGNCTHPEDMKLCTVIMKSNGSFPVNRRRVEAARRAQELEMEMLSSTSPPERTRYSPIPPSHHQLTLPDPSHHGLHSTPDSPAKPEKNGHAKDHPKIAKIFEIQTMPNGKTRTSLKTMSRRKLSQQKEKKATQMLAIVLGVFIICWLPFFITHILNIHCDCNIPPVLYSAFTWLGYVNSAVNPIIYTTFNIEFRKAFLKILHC
Gonadotropin-releasing hormone receptor (Homo sapiens), sequence (P30968 whole entry, looked up): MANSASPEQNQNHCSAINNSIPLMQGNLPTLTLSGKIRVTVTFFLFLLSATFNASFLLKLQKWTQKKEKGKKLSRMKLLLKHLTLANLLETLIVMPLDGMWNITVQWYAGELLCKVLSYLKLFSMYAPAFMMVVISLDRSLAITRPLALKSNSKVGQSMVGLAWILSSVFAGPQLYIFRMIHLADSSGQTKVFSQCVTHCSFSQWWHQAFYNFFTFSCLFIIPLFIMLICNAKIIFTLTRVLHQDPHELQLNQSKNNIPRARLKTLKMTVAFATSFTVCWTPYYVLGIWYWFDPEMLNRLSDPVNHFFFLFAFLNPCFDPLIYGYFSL

CCCC(=O)C(=O)O
inactive: Potency [1] | Potency [2] | Potency [3] | outcome [4] | outcome [5] | Potency [6] | Potency [7] | Potency [8] | Potency [9] | Potency [10] | Potency [11] | Potency [12] | Potency [13] | Potency [15] | Potency [16] | Potency [17] | Potency [18] | Potency [19] | Potency [20]
active: Potency [14] 10.6 µM

COC(=O)C1CC(=O)C(C(=O)OC)CC1=O (configuration not stated)
inactive: activity change, negative = cytotoxicity [1] 2.06% [at 8.39 µM] | activity, positive = activation [2] -3.71% [at 8.39 µM] | activity change [3] 0.483% [at 5.22 µM, stronger effect = higher value] | activation [4] 0.0459% [at 6.97 µM] | activation [5] -0.0233% [at 5.23 µM] | activation [6] -0.316% [at 5.99 µM] | activation [7] -0.919% [at 5.99 µM] | activity change, negative = cytotoxicity [8] -6.82% [at 5.99 µM] | activity change, negative = cytotoxicity [9] -4.56% [at 5.99 µM] | activity change, negative = cytotoxicity [10] -4.07% [at 5.99 µM] | activation [11] -3.72% [at 5.99 µM] | activity, negative = inhibition [12] 1.92% [at 5.62 µM] | activation [13] 7.2% [at 7.02 µM] | activity, negative = inhibition [14] 62.7% [at 5.58 µM] | activation [15] 0.037% [at 6.97 µM] | activation [16] 0.379% [at 8.39 µM] | activity change, negative = inhibition [17] -7.12% [at 8.39 µM] | activity change, negative = inhibition [18] 3.63% [at 8.39 µM] | activation [19] -0.218% [at 8.39 µM] | activity change, negative = inhibition [20] -0.133% [at 8.38 µM]

O=C1O[C@@H]2[C@@H](O)[C@H](O)O[C@@H]2[C@H]1O
inactive: Potency [1] | Potency [2] | Potency [3] | outcome [4] | outcome [5] | Potency [6] | Potency [7] | Potency [8] | Potency [9] | Potency [10] | Potency [11] | Potency [12] | Potency [13] | Potency [14] | Potency [15] | Potency [16] | Potency [17] | Potency [18] | Potency [20]

CCc1ccc(O)c(OC)c1
inactive: Potency [1] | Potency [2] | Potency [3] | outcome [4] | outcome [5] | Potency [6] | Potency [7] | Potency [8] | Potency [9] | Potency [10] | Potency [11] | Potency [12] | Potency [13] | Potency [14] | Potency [15] | Potency [16] | Potency [17] | Potency [19] | Potency [20]

Cc1cc(-n2nc3ccc(Cl)cc3n2)c(O)c(C(C)(C)C)c1
inactive: Potency [1] | Potency [2] | Potency [3] | outcome [4] | outcome [5] | Potency [6] | Potency [7] | Potency [8] | Potency [9] | Potency [10] | Potency [11] | Potency [12] | Potency [13] | Potency [14] | Potency [15] | Potency [16] | Potency [17] | Potency [18] | Potency [19] | Potency [20]

C=CC1CO1 (configuration not stated)
inactive: Potency [1] | Potency [2] | Potency [3] | outcome [4] | outcome [5] | Potency [6] | Potency [7] | Potency [8] | Potency [9] | Potency [10] | Potency [11] | Potency [12] | Potency [13] | Potency [14] | Potency [15] | Potency [16] | Potency [17] | Potency [18] | Potency [20]

CC(C)(C)C1(CCc2ccc(Cl)cc2)CO1 (configuration not stated)
inactive: Potency [1] | Potency [2] | Potency [3] | outcome [4] | outcome [5] | Potency [6] | Potency [7] | Potency [8] | Potency [9] | Potency [10] | Potency [11] | Potency [12] | Potency [13] | Potency [14] | Potency [15] | Potency [16] | Potency [17] | Potency [18] | Potency [19] | Potency [20]
